Results as given in publication PMC7862700, “An all-to-all approach to the identification of sequence-specific readers for epigenetic DNA modifications on cytosine”.

Legend:
Assay in all cases: DAPPL (digital affinity profiling via proximity ligation, sequencing); 10 mM Tris-HCl pH 7.5, 50 mM NaCl, 1 mM DTT, 4% glycerol, room temperature, 30 min; GST-TFs on glutathione beads, 16-mer random dsDNA library, 0.1% formaldehyde crosslink after washing; high values mean tight binding
Conditions in all cases: protein: recombinant; tags: N-terminal GST; dsDNA, one strand shown
FLI1 = target: T1, FLI1 (Homo sapiens, UniProt Q01543 1-452)
T1 sequence: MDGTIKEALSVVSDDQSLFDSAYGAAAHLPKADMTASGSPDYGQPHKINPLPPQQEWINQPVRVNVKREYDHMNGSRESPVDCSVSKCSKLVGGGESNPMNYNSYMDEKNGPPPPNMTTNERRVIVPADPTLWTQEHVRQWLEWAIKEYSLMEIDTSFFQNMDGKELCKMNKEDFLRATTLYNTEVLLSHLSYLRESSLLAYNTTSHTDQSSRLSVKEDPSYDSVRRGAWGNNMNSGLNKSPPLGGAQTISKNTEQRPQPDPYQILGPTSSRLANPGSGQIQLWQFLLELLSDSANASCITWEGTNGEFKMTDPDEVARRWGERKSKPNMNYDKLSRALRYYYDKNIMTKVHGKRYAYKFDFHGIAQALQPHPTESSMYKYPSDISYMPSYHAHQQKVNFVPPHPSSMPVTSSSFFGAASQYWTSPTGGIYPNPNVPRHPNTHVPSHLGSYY
Summary of the method: (§1)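 Sequencing on an Illumina NextSeq500 followed washing, crosslinking with 0.1% formaldehyde, proximity ligation (BsaI/T4 ligase, 1 h, 37 °C) and PCR amplification of pools that had been incubated for 30 min at room temperature with 200 nmole of a random double-stranded 16-mer DNA library in Tris/NaCl/DTT/glycerol buffer. Each pool held DNA-barcoded human transcription factors, expressed in yeast as GST fusions and captured on glutathione beads, plus a tag-only sample. Binding signal is a hexamer's read frequency for a factor divided by its frequency in the tag-only sample.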

ELK1 = target: T2, ELK1 (Homo sapiens, UniProt P19419 1-428)
T2 sequence: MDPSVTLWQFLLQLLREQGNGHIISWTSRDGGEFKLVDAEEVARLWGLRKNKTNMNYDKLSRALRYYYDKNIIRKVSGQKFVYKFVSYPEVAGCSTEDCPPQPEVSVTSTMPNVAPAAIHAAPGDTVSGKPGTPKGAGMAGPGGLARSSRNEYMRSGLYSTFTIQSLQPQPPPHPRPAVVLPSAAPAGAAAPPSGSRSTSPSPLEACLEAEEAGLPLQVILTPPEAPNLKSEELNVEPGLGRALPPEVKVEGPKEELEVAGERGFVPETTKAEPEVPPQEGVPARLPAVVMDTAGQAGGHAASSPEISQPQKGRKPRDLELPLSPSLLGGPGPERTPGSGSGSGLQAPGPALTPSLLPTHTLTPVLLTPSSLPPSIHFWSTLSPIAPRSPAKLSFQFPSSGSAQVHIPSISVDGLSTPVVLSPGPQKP
Summary of the method: as §1

GABPA = target: T3, GABPA (Homo sapiens, UniProt Q06546 1-454)
T3 sequence: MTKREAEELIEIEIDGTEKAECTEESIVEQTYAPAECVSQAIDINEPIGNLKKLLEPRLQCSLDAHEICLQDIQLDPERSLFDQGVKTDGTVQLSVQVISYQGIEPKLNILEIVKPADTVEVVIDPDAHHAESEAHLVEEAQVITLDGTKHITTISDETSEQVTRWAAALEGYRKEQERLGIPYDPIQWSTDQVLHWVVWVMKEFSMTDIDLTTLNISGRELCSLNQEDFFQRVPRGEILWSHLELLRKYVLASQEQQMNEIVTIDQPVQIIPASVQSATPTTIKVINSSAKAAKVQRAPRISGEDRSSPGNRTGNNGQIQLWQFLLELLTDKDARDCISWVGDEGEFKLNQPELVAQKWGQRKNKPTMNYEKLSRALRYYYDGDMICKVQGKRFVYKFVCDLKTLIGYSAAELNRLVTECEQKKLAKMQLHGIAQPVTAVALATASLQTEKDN
Summary of the method: as §1

ERG = target: T4, ERG (Homo sapiens, UniProt P11308 1-479)
T4 sequence: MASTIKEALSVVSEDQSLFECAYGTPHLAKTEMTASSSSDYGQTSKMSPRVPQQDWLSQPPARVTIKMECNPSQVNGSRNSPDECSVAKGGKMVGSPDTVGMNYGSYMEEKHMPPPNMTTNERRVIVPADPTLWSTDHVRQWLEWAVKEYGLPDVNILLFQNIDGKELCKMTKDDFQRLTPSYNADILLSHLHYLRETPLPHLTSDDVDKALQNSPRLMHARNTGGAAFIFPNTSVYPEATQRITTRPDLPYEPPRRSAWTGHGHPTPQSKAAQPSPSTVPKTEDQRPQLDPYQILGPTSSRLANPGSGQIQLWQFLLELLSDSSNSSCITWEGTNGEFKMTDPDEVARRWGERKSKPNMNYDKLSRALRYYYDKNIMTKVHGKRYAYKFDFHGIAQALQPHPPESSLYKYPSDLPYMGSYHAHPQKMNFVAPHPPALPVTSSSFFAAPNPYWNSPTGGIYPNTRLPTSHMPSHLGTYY
Summary of the method: as §1

ELF1 = ELF1 (Homo sapiens, UniProt P32519 1-619)
Summary of the method: as §1

EHF = target: T5, EHF (Homo sapiens, UniProt Q9NZC4 1-300)
T5 sequence: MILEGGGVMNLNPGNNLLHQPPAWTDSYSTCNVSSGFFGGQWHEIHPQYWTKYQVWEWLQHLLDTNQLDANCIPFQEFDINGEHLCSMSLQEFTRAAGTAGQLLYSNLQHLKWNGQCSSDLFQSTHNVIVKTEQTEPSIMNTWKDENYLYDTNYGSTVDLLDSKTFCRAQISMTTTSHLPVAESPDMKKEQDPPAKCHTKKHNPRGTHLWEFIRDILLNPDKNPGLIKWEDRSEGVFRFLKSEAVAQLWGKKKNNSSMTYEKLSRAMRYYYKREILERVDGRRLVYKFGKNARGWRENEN
Summary of the method: as §1

SPI1 = SPI1 (Homo sapiens, UniProt P17947 1-270)
Summary of the method: as §1

SPIB = SPIB (Homo sapiens, UniProt Q01892 1-262)
Summary of the method: as §1

ELK3 = target: T6, ELK3 (Homo sapiens, UniProt P41970 1-407)
T6 sequence: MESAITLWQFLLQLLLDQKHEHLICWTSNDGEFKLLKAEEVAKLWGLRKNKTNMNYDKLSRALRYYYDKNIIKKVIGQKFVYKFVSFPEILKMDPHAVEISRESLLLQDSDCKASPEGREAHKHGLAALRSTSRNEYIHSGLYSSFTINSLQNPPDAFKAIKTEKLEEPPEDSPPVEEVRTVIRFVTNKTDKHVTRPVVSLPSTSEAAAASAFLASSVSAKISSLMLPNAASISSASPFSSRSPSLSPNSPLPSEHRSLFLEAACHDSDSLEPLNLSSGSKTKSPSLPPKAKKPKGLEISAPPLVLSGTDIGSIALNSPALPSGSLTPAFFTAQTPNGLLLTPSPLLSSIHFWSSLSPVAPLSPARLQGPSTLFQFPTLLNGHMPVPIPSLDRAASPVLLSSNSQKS
Summary of the method: as §1

FEV = target: T7, FEV (Homo sapiens, UniProt Q99581 1-238)
T7 sequence: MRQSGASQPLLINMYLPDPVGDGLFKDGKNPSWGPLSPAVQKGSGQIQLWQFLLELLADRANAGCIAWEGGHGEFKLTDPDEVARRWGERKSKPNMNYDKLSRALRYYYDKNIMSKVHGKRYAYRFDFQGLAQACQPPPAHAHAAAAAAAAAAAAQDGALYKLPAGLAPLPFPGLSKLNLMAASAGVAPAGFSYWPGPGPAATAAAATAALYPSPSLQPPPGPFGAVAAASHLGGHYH
Summary of the method: as §1

ETV5 = ETV5 (Homo sapiens, UniProt P41161 1-510)
Summary of the method: as §1

SPIC = target: T8, SPIC (Homo sapiens, UniProt Q8N5J4 1-248)
T8 sequence: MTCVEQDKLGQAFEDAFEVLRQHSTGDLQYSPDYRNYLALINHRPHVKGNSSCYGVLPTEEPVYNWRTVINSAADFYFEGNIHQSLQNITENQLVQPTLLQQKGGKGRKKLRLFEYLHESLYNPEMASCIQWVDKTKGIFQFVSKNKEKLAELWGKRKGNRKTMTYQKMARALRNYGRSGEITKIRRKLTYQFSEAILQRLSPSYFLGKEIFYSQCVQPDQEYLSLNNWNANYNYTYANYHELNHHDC
Summary of the method: as §1

ELF4 = ELF4 (Homo sapiens, UniProt Q99607 1-663)
Summary of the method: as §1

ELK4 = target: T9, ELK4 (Homo sapiens, UniProt P28324-2 1-405)
T9 sequence: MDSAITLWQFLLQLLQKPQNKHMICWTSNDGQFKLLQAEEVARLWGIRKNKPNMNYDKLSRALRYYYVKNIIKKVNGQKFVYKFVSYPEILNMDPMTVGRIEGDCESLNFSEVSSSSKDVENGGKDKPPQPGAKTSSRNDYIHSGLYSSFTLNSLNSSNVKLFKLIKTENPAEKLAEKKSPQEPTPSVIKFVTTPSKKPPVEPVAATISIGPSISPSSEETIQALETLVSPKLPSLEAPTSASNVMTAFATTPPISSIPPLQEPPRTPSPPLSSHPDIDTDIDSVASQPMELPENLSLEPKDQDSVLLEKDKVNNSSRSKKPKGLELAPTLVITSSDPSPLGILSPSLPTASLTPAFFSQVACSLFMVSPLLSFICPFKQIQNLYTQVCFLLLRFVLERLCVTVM
Summary of the method: as §1

ETV2 = target: T10, ETV2 (Homo sapiens, UniProt O00321 1-342)
T10 sequence: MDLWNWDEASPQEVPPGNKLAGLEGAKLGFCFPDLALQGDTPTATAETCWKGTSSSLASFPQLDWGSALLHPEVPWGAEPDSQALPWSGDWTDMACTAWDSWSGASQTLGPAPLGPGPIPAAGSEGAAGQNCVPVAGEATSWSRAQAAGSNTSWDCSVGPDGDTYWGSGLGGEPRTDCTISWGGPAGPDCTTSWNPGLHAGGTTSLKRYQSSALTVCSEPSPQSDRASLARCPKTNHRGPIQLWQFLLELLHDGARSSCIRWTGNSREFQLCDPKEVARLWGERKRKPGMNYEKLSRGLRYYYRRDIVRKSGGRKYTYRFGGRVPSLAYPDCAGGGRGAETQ
Summary of the method: as §1

ELF3 = target: T11, ELF3 (Homo sapiens, UniProt P78545 1-371)
T11 sequence: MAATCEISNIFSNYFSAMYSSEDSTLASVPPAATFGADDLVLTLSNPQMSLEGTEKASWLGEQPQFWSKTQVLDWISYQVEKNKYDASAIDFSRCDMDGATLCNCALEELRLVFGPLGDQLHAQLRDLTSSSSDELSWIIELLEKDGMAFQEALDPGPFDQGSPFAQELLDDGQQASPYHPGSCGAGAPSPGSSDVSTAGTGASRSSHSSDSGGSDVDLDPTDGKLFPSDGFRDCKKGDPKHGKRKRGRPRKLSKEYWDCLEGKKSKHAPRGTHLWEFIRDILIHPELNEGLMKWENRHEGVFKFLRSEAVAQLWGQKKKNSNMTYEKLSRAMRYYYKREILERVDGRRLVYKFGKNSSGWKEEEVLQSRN
Summary of the method: as §1

ETV1 = ETV1 (Homo sapiens, UniProt P50549 1-477)
Summary of the method: as §1

ETV1, sequence (P50549 whole entry): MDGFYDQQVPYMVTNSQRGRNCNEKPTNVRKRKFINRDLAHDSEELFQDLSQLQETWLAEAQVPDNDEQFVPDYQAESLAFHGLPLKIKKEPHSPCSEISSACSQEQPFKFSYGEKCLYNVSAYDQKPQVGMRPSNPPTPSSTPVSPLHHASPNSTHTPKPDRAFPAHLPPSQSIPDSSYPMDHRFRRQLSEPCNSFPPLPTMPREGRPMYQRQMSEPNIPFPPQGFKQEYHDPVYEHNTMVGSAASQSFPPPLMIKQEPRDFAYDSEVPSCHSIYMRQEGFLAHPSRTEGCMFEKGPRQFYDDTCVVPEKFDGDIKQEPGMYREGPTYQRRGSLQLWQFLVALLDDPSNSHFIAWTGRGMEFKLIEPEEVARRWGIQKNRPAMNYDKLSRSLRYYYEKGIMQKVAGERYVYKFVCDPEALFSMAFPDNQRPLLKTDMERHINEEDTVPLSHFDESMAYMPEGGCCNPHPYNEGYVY
SPIB, sequence (Q01892 whole entry): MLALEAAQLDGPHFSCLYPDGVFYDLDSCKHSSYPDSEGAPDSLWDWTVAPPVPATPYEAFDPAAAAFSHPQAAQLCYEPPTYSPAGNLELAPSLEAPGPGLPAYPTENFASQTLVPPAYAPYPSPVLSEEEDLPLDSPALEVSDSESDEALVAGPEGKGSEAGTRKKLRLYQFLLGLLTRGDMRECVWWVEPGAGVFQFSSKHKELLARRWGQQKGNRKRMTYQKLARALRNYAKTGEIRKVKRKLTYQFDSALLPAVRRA
ELF4, sequence (Q99607 whole entry): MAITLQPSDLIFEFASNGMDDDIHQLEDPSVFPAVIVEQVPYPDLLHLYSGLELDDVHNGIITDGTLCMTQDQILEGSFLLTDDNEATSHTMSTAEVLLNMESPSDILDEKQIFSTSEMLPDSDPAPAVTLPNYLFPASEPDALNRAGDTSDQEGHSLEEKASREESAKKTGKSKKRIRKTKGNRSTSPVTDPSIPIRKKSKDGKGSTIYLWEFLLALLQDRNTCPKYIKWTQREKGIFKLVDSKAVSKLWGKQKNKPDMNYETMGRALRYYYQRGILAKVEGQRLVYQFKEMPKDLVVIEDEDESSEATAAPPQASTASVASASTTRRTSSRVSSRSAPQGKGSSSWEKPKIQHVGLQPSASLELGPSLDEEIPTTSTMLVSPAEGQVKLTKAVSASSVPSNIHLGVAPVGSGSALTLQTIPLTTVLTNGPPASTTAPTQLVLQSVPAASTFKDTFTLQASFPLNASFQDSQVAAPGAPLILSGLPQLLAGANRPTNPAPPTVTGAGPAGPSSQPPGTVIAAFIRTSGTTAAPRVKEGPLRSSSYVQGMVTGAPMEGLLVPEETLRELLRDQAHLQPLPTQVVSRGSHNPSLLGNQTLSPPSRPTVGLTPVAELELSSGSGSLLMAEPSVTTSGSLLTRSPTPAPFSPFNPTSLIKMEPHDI
ELF1, sequence (P32519 whole entry): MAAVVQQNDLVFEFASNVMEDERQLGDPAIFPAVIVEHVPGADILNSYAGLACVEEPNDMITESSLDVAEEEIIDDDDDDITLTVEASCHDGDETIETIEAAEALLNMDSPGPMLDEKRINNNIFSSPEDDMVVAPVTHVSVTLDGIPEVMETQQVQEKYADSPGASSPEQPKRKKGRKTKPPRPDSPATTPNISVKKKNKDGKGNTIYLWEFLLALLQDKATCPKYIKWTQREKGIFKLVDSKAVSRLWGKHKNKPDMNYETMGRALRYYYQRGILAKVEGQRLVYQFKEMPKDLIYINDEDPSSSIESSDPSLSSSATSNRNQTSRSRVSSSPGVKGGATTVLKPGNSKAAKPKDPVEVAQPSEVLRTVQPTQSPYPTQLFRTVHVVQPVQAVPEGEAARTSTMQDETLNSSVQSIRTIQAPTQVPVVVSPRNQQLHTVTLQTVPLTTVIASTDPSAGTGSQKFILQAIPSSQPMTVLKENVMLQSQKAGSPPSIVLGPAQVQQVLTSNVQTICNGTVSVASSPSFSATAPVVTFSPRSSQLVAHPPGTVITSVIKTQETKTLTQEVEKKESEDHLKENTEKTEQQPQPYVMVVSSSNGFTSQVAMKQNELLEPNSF
ETV5, sequence (P41161 whole entry): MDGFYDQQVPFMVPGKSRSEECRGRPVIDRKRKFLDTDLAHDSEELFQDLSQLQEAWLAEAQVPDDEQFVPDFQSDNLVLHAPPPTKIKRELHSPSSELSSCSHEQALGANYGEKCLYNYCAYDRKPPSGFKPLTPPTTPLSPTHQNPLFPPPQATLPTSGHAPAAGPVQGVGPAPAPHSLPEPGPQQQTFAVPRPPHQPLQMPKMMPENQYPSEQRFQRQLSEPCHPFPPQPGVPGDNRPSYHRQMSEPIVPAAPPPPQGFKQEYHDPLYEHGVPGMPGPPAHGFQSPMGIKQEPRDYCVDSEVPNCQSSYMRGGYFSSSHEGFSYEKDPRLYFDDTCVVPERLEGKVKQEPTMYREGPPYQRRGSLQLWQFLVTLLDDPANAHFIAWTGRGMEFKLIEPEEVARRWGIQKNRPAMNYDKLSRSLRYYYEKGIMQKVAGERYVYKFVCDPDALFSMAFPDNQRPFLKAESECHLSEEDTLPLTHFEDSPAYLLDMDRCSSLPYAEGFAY

GCGGAA
binding signal (FLI1): 1.37 fold enrichment (6-mer frequency, TF over GST control)
binding signal (ELK1): 1.33 fold enrichment (6-mer frequency, TF over GST control)
binding signal (GABPA): 1.29 fold enrichment (6-mer frequency, TF over GST control)
binding signal (ERG): 1.46 fold enrichment (6-mer frequency, TF over GST control)
binding signal (ELF1): 1.28 fold enrichment (6-mer frequency, TF over GST control)
binding signal (EHF): 1.52 fold enrichment (6-mer frequency, TF over GST control)
binding signal (SPI1): 2.18 fold enrichment (6-mer frequency, TF over GST control)
binding signal (SPIB): 1.49 fold enrichment (6-mer frequency, TF over GST control)
binding signal (ELK3): 1.37 fold enrichment (6-mer frequency, TF over GST control)
binding signal (FEV): 1.34 fold enrichment (6-mer frequency, TF over GST control)
binding signal (ETV5): 1.56 fold enrichment (6-mer frequency, TF over GST control)
binding signal (SPIC): 1.5 fold enrichment (6-mer frequency, TF over GST control)
binding signal (ELF4): 1.21 fold enrichment (6-mer frequency, TF over GST control)
binding signal (ELK4): 1.05 fold enrichment (6-mer frequency, TF over GST control)
binding signal (ETV2): 1.34 fold enrichment (6-mer frequency, TF over GST control)
binding signal (ELF3): 1.53 fold enrichment (6-mer frequency, TF over GST control)
binding signal (ETV1): 1.42 fold enrichment (6-mer frequency, TF over GST control)
